A selection: hits, their analogues and other compounds. The true share with any hit is near 8.3%.
FMDV inh = High Throughput Screening for Foot and Mouth Disease Virus Antivirals; FMDV antiviral cell-based qHTS; Potency, µM (titrated, usually from 57.9 µM), usual class: inhibitors; 410,000 tested, 1.2% active; calls by dose curve; tested in HEK293T cells; further: read-out not given here; nearly all actives have a fitted effect of over 45% in size
HCMV antiviral = qHTS Assay for inhibitors of the human cytomegalovirus (HCMV); activity change, negative = inhibition, % at 57.5 µM; HFF cells, HCMV-luciferase reporter, 72 h; stronger effect = lower value; AID 1259415, 2018; 410,000 tested, 4.5% active; in the data active means activity change below about -60%; inconclusive means no clear call, values can overlap the other calls; inactive means above about -39%
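After 16 h attachment at 37C, HFF cells received test compound and HCMV-luciferase (1 PFU/cell); reporter luminescence read 72 h later, data normalized against buffer-only and known inhibitor Salinomycin.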
Lassa entry inh = qHTS for Inhibitors of binding or entry into cells for Lassa Virus; 300,000 tested, 1.2% active; AID 540256, 2011; Lassa virus pseudotype entry inhibition, cell reporter; Potency, µM (highest dose often 37.9 µM), usual class: inhibitors; calls by dose curve; tested in HEK293 cells; further: nearly all actives have a fitted effect of over 50% in size
FBPA Giardia inh = qHTS Assay for Inhibitors of Fructose-1,6-bisphosphate Aldolase from Giardia Lamblia | A8B2U2 | purified Giardia FBPA | Potency, µM (titrated, usually from 59.6 µM), actives largely listed as inhibitors | 290,000 tested, 0.71% active | AID 2451, 2010; further: nearly all actives have a fitted effect of over 55% in size
Target sequence (A8B2U2 whole entry, looked up): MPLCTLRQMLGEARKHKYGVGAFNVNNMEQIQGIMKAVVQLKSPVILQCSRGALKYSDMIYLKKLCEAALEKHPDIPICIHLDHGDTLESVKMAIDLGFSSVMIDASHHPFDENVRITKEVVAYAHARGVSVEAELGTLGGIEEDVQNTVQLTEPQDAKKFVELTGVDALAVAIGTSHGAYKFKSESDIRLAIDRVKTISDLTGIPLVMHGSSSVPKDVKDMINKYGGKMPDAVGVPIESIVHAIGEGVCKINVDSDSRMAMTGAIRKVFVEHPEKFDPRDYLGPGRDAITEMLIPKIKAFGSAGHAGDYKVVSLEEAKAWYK
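40 nM FBPA preincubated 10 min at RT with compound (up to 57.5 uM final), then substrate plus GAPDH/TPI/NAD/arsenate coupling and diaphorase/resazurin added. Fluorescence read after 20 min at RT, 525/598 nm.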
Marburg entry inh = qHTS for inhibitors of binding or entry into cells for Marburg Virus. Marburg virus pseudotyped entry inhibition, cell reporter. Potency, µM (titrated, usually from 37.8 µM), hits mostly inhibitors. 300,000 tested, 1.8% active. AID 540276, 2011; calls by dose curve; tested in HEK293 cells
HCV inh = qHTS Assay for Inhibitors of Hepatitis C Virus (HCV). Huh7.5.1 HCVcc-Cre infection, luciferase reporter, 44 h. Potency, µM (highest dose often 41.8 µM), usual class: inhibitors. 340,000 tested, 3.4% active. AID 651820, 2012
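Compounds are dispensed onto cells plated 4 h earlier at 1,000 per well, with HCVcc-Cre virus (about 0.5 moi) added next. Following 44 h of culture, luminescent signal is measured for 15 sec after 15 min with substrate at room temperature.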
A number is an active result; i = inactive; ? = inconclusive; nt = not tested or not shown; + = active, no number; ! = a repeat was not active; [ ] = dose if it differs, or a comment. Unless noted, the call rests on the fitted dose curve; in most records, active means well fitted curve in the direction sought with a large enough effect; inconclusive means small, poorly fitted or top-dose-only effect, or another doubt; inactive means no such curve, though single readings can be large; an effect the other way counts as inactive or inconclusive.

SMILES | FMDV inh | HCMV antiviral | Lassa entry inh | FBPA Giardia inh | Marburg entry inh | HCV inh
Cc1sc(NC(=O)c2cc(-c3ccccc3)nc3ccccc23)c(C(N)=O)c1C | i | i | i | i | ? | 13µM
Cc1ccc(-n2c(=O)c3oc4ccccc4c3n(CC(=O)Nc3ccccc3)c2=O)cc1C | i | -66.5 | ? | nt | nt | nt
Cn1c(SCC(=O)N2CC(=O)Nc3ccccc32)nc2ccccc2c1=O | i | i | nt | nt | nt | i
O=C(CSC1=NCCS1)N1CCN(c2ccc(Cl)cc2)CC1 | ? | -81.9 | i | i | i | ?
CCc1cc[n+](C2=C([O-])c3ccccc3C(=O)/C2=N\S(=O)(=O)c2cccs2)cc1 | ? | ? | 18µM | ? | 7.1µM | 5µM
CCn1c(=O)c(CCC(=O)NCC2CCCO2)c(C)c2c(C)nn(-c3ccccc3)c21 (stereo not drawn) | ? | i | nt | nt | nt | 12.6µM
COc1ccc(-n2cc(CNCC3CCOCC3)c(-c3cccc(F)c3)n2)cc1 | i | -89 | nt | i | nt | i
CC1(C)O[C@H]2O[C@@H]([C@H](O)CON3C(=O)c4ccccc4C3=O)[C@H](O)[C@H]2O1 | nt | nt | nt | i[12.9 µM] | ? | nt
COc1cc2c(cc1NC(=O)Cc1ccc(C)cc1)oc1ccccc12 | i | i | i | i | ? | 10µM
CCN(CC(=O)Nc1cc(Cl)ccc1C)C(=O)C1CCN(c2ncnc3sc(C)c(C)c23)CC1 | 17.8µM | i | nt | nt | nt | nt
CCOC1=C2[C@@H](CN(S(=O)(=O)c3ccccc3C)[C@H]2c2ccc(Cl)cc2)[C@H]2C(=O)NC(=O)[C@H]2C1 | i | -76 | nt | nt | nt | nt
O=C(CCc1ccccc1)NNC(=S)NC(=O)c1ccccc1 | nt | -101 | i | i | ? | i
COc1ccc2[nH]c3c(N4CCN(Cc5ccc6c(c5)OCO6)CC4)ncnc3c2c1 | ? | i | ? | i | ? | ?
CCCc1[nH]nc2c1C(c1ccccc1OC)C(C#N)=C(N)O2 (stereo not drawn) | 28.2µM | i | i | i | i | i
COc1ccc(N(C)S(=O)(=O)c2cccc(C(=O)Nc3ccc(N4CCOCC4)cc3)c2)cc1 | ? | i | nt | nt | nt | ?
Cc1cc(C)c(C2=NOC3C4CCC(C4)C23)c(C)c1 (stereo not drawn) | i | -63.5 | i | i | i | i
CC(C)OCCCNC(=O)c1ccc(CSc2nc3cccnc3n2Cc2ccccc2)cc1 | i | -98 | i | nt | nt | nt
O=c1c2sc3ccccc3c2n(Cc2ccc(F)cc2)c(=O)n1Cc1ccccc1 | i | i | i | nt | i | nt
C=C1CC(Cn2cc(Br)c(=O)[nH]c2=O)(c2ccc(-c3ccccc3)cc2)OC1=O (stereo not drawn) | ? | -97 | ? | nt | ? | ?
CCN(CC)S(=O)(=O)c1ccc(OC)c(NC(=S)Nc2cc(C)ccc2C)c1 | nt | nt | i | i | i | i
CC1CC(C)CN(c2ccc(C(=O)NCc3ccc4c(c3)OCO4)cc2[N+](=O)[O-])C1 (stereo not drawn) | i | -62 | i | i | ? | ?
COC(=O)N/N=C\c1c(C)[nH]n(-c2ccccc2)c1=O | i | i | i | ? | ? | i
CON(C)S(=O)(=O)c1cccc(C(=O)Nc2ccc(S(=O)(=O)NC3=NCCCCC3)cc2)c1 | i | ? | i | nt | i | ?
CCOc1ccc2oc(C(=O)NNC(=O)c3ccccc3O)c(C)c2c1 | i | -72 | i | nt | i | i
COc1ccc(CC(=O)Nc2cccc(-c3nnc(-c4cccc(C)c4)o3)c2)cc1OC | 40µM | i | ? | i | ? | 6.3µM
SMILES | FMDV inh | HCMV antiviral | Lassa entry inh | FBPA Giardia inh | Marburg entry inh | HCV inh
CCCCCCCCN1C(=O)[C@@H](CC(=O)NCC23CC4CC(CC(C4)C2)C3)C[C@@]2(C(=O)OC)C1=C[C@H](C(C)(C)C)O[C@@H]2C | nt | i | nt | nt | nt | nt
Cc1cc(C)nc(N2CCC(C(=O)N3CCN(c4cc(Cl)ccc4C)CC3)CC2)n1 | 28µM | i | i | i | ? | 13µM
O=C(/C=C\c1ccc2c(c1)OCO2)NC1CC(=O)N(c2cccc(F)c2)C1 (stereo not drawn) | i | i | i | nt | nt | nt
CC(=O)Nc1ccc(N2CCCC(C)C2)c([N+](=O)[O-])c1 (stereo not drawn) | i | ? | i | i | i | 3.16µM
C[C@H]1O[C@@H](O[C@H]2[C@@H](O)C[C@H](O[C@H]3[C@@H](O)C[C@H](O[C@H]4CC[C@@]5(C)[C@H](CC[C@@H]6[C@@H]5CC[C@]5(C)[C@@H](C7=CC(=O)OC7)CC[C@]65O)C4)O[C@@H]3C)O[C@@H]2C)C[C@H](O)[C@@H]1O | ? | nt | 0.21µM | i | 0.058µM | i[8.37 µM]
COc1ccc(-c2noc(CCC(=O)NCCCN3CCN(c4ccccc4F)CC3)n2)cc1 | ? | -67 | nt | i | nt | ?
Cc1cc(Nc2ccccc2Cl)n2nc(-c3ccco3)nc2n1 | i | -72.1 | i | nt | nt | nt
CCOc1ccc(CCNC(=O)CCC(=O)N2CCSc3ccccc32)cc1OCC | i | i | nt | i | nt | ?
CCN(C(=O)Cn1nc(Cc2ccncc2)c2ccccc2c1=O)c1cccc(C(F)(F)F)c1 | i | i | i | nt | i | nt
CCCCC(=O)O[C@]1(C(=O)CO)[C@H](C)C[C@H]2[C@@H]3CCC4=CC(=O)C=C[C@]4(C)[C@@]3(F)[C@@H](O)C[C@@]21C | nt | nt | nt | i | nt | nt
COc1ccc(Nc2oc(COc3ccc(Cl)cc3)nc2C#N)cc1 | ? | -78 | ? | i | ? | ?
COc1ccc(-n2ccnc(NCc3cccs3)c2=O)cc1 | i | i | i | nt | nt | nt
O=[N+]([O-])c1ccccc1CNc1ccc(NCc2ccccc2[N+](=O)[O-])cc1 | nt | -73.5 | nt | nt | nt | nt
Cc1ccc2nsnc2c1S(=O)(=O)N(CCO)Cc1cc2cc3c(cc2[nH]c1=O)OCCO3 | i | i | i | i | i | i
O=C(c1ccc([N+](=O)[O-])s1)N1CCN(c2ccccc2)CC1 | i | -96 | nt | i | i | ?
O=C(CCc1c[nH]c2ccccc12)Nc1ncccc1O | i | i | i | nt | i | i
S=C(Nc1ccccc1)N1CCCCCC1 | i | i | i | i | i | i
Cc1cc(Cl)c2oc(C(=O)N3CCN(c4ccncc4)CC3)c(C)c2c1 | i | i | ? | nt | 3.5µM | 1.3µM
CCC[C@H]1[C@@H](NS(=O)(=O)Cc2ccccc2)CC[C@@]23CCCN2C(=O)CCC[C@@H]13 | nt | i | nt | nt | nt | nt
CCOC(=O)c1cc(-c2ccc(C)cc2)n(CCC(=O)NCc2ccccc2)c1C | i | i | nt | nt | i | nt
CSc1nc2sc3c(c2c(=O)[nH]1)CC[C@@H](C)C3 | nt | nt | nt | nt | i | nt
COc1ccc(Cn2c(C(=O)O)c(CNCc3cccs3)c3ccc(C)cc32)cc1 | i | -66 | ? | nt | nt | nt
N#Cc1nc(-c2ccc(COc3ccc(Cl)cc3)o2)oc1N1CCC(C(N)=O)CC1 | ? | -65 | i | nt | i | nt
CCOc1ccc2oc(C(=O)OCC(=O)N3C(C)CCCC3C)c(C)c2c1 (stereo not drawn) | ? | i | nt | nt | nt | 13µM
CCc1ccc(NC(=O)C2CCN(S(=O)(=O)c3cnc[nH]3)CC2)cc1 | i | + | nt | i | nt | i

Source: PubChem BioAssay (National Center for Advancing Translational Sciences (NCATS))
